Data reported in PubChem BioAssay (EPA / NIEHS).
“And” between values parts separate entries of the source, which are not always exact repeats. Equal values may be shown once. Where a structure was tested more than once in an assay, its records may differ in their call. The source made the active and inactive calls. The calls were made as follows: active = hit-call score of the fitted dose curve at least 0.9, where 1 is the maximum; inactive = score below 0.9.

Columns and labels:
[1] = read-out: Interferon-gamma inducible Protein 10 (IP10), CXCL10 (gene 3627); assay: BSK_hDFCGF_IP10: BioMAP Diversity Plus: hDFCGF Assay for Interferon-gamma inducible Protein 10 (IP10) Biomarker Activity (AID 2283053); conditions: primary human foreskin fibroblasts; actives raise or lower the signal
Method in brief: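 IP-10 levels, quantified by ELISA, are taken from human foreskin fibroblast cultures 24 h after chemical treatment, with DMSO serving as negative control and baseline for bidirectional analysis.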

[2] = read-out: Urokinase-type plasminogen activator receptor (uPAR), PLAUR (gene 5329); assay: BSK_CASM3C_uPAR: BioMAP Diversity Plus: CASM3C Assay for Urokinase-type plasminogen activator receptor (uPAR) Biomarker Activity (AID 2283054); conditions: primary human coronary artery smooth muscle cells; actives raise or lower the signal;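 also: cell-surface uPAR protein level quantified by ELISA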
[3] = read-out: Vascular cell adhesion molecule 1 (VCAM1), VCAM1 (gene 7412); assay: BSK_CASM3C_VCAM1: BioMAP Diversity Plus: CASM3C Assay for Vascular cell adhesion molecule 1 (VCAM1) Biomarker Activity (AID 2283055); conditions: primary human coronary artery smooth muscle cells; actives raise or lower the signal;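 also: VCAM-1 protein level quantified by ELISA on the cells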
[4] = read-out: Collagen III, COL3A1 (gene 1281); assay: BSK_hDFCGF_CollagenIII: BioMAP Diversity Plus: hDFCGF Assay for Collagen III Biomarker Activity (AID 2283056); conditions: primary human foreskin fibroblasts; actives raise or lower the signal
Method in brief: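 Response relative to DMSO, fitted in both directions, reflects ELISA-measured collagen III in human primary skin fibroblasts 24 h after compound addition.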

[5] = read-out: Epidermal growth factor receptor (EGFR), EGFR (gene 1956); assay: BSK_hDFCGF_EGFR: BioMAP Diversity Plus: hDFCGF Assay for Epidermal growth factor receptor (EGFR) Biomarker Activity (AID 2283057); conditions: primary human foreskin fibroblasts; actives raise or lower the signal
Method in brief: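 Measured by ELISA: EGFR levels on primary human foreskin fibroblasts 24 h after chemical treatment, analysed relative to DMSO with bidirectional fitting.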

[6] = read-out: Interleukin-8 (IL8), CXCL8 (gene 3576); assay: BSK_hDFCGF_IL8: BioMAP Diversity Plus: hDFCGF Assay for Interleukin-8 (IL8) Biomarker Activity (AID 2283058); conditions: primary human foreskin fibroblasts; actives raise or lower the signal
Method in brief: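 Fibroblast monolayers (human foreskin, hDFCGF) received test chemical for 24 h before ELISA detection of IL-8; either increases or decreases relative to DMSO count as activity.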

[7] = BSK_hDFCGF_Proliferation: Cell Proliferation Assessment in the BioMAP Diversity Plus: hDFCGF Assay (AID 2283059); conditions: primary human foreskin fibroblasts;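 also: curves fitted for both rise and fall of signal versus DMSO baseline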
Method in brief: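 Primary human foreskin fibroblasts, sub-confluent; […]; 10% TCA fix, 0.1% SRB stain, A560 total protein. Gain/loss fitted bidirectionally vs DMSO control.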

[8] = read-out: Macrophage colony-stimulating factor (MCSF), CSF1 (gene 1435); assay: BSK_hDFCGF_MCSF: BioMAP Diversity Plus: hDFCGF Assay for Macrophage colony-stimulating factor (MCSF) Biomarker Activity (AID 2283060); conditions: primary human foreskin fibroblasts; actives raise or lower the signal
Method in brief: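 fibroblasts (human foreskin, primary), 24 h post-dose; M-CSF by ELISA; bidirectional fit, DMSO = baseline.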

[9] = BSK_hDFCGF_SRB: Viability Assessment in the BioMAP Diversity Plus: hDFCGF Assay (AID 2283061); conditions: primary human foreskin fibroblasts;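 also: cells exposed to compound for 24 h before the read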
Method in brief: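 SRB-based viability read on primary human skin fibroblasts at 24 h: TCA fixation, 0.1% dye, 560 nm. Gain or loss of signal is fitted against the DMSO negative control.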

[10] = read-out: TIMP metallopeptidase inhibitor 1 (TIMP1), TIMP1 (gene 7076); assay: BSK_hDFCGF_TIMP1: BioMAP Diversity Plus: hDFCGF Assay for TIMP metallopeptidase inhibitor 1 (TIMP1) Biomarker Activity (AID 2283062); conditions: primary human foreskin fibroblasts; actives raise or lower the signal
Method in brief: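 Bidirectional curve fitting against DMSO baseline yielded this endpoint, based on ELISA detection of TIMP-1 in primary human foreskin fibroblasts exposed to compound for 24 h.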

[11] = read-out: Monokine induced gamma interferon (MIG), CXCL9 (gene 4283); assay: BSK_hDFCGF_MIG: BioMAP Diversity Plus: hDFCGF Assay for Monokine induced gamma interferon (MIG) Biomarker Activity (AID 2283063); conditions: primary human foreskin fibroblasts; actives raise or lower the signal
Method in brief: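 Endpoint derived by bidirectional fitting relative to DMSO; MIG quantified via ELISA in primary human foreskin fibroblasts harvested 24 h after dosing.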

[12] = read-out: Matrix Metallopeptidase 1 (MMP1), MMP1 (gene 4312); assay: BSK_hDFCGF_MMP1: BioMAP Diversity Plus: hDFCGF Assay for Matrix Metallopeptidase 1 (MMP1) Biomarker Activity (AID 2283064); conditions: primary human foreskin fibroblasts; actives raise or lower the signal
Method in brief: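 hDFCGF primary fibroblasts (human foreskin); chemical added; 24 h; MMP1 by ELISA; bidirectional fit vs DMSO.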

[13] = read-out: Vascular cell adhesion molecule 1 (VCAM1), VCAM1 (gene 7412); assay: BSK_hDFCGF_VCAM1: BioMAP Diversity Plus: hDFCGF Assay for Vascular cell adhesion molecule 1 (VCAM1) Biomarker Activity (AID 2283065); conditions: primary human foreskin fibroblasts; actives raise or lower the signal;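 as to AC50: VCAM-1 protein level quantified by ELISA after 24 h chemical exposure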
Method in brief: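 Measured after 24 h chemical treatment of primary human skin fibroblasts, VCAM-1 was detected by ELISA and concentration-response analysed in both directions versus DMSO vehicle.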

[14] = read-out: Plasminogen activator inhibitor-1 (PAI1), SERPINE1 (gene 5054); assay: BSK_hDFCGF_PAI1: BioMAP Diversity Plus: hDFCGF Assay for Plasminogen activator inhibitor-1 (PAI1) Biomarker Activity (AID 2283066); conditions: primary human foreskin fibroblasts; actives raise or lower the signal
Method in brief: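 PAI-1 levels, determined by ELISA, served as the endpoint in human foreskin fibroblast cultures exposed to compound for 24 h, with DMSO as baseline.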

[15] = read-out: Intercellular Adhesion Molecule 1 (ICAM1), ICAM1 (gene 3383); assay: BSK_KF3CT_ICAM1: BioMAP Diversity Plus: KF3CT Assay for Intercellular Adhesion Molecule 1 (ICAM1) Biomarker Activity (AID 2283067); conditions: primary human keratinocytes with fibroblasts; actives raise or lower the signal
Method in brief: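 Bidirectional curve fitting against a DMSO baseline was applied to ICAM-1 ELISA signal from primary human skin co-cultures harvested 24 h after treatment, with SRB staining of parallel wells for overt cytotoxicity.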

[16] = read-out: Interferon-gamma inducible Protein 10 (IP10), CXCL10 (gene 3627); assay: BSK_KF3CT_IP10: BioMAP Diversity Plus: KF3CT Assay for Interferon-gamma inducible Protein 10 (IP10) Biomarker Activity (AID 2283068); conditions: primary human keratinocytes with fibroblasts; actives raise or lower the signal
Method in brief: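 In a primary skin co-culture of keratinocytes and fibroblasts, IP-10 is quantified by ELISA at 24 h after dosing. SRB staining of parallel wells monitors overt toxicity. Curves are fitted both directions against DMSO.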

[17] = BSK_KF3CT_SRB: Viability Assessment in the BioMAP Diversity Plus: KF3CT Assay (AID 2283069); conditions: primary human keratinocytes with fibroblasts;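 also: total protein by sulforhodamine B staining as a cytotoxicity measure; fitted for both signal gain and loss against DMSO baseline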
Method in brief: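 Keratinocytes co-cultured with foreskin fibroblasts (human primary); chemical added, 24 h; fix 10% TCA, stain 0.1% SRB, A560. Bidirectional fit vs DMSO.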

[18] = read-out: Interleukin-1 alpha (IL1a), IL1A (gene 3552); assay: BSK_KF3CT_IL1a: BioMAP Diversity Plus: KF3CT Assay for Interleukin-1 alpha (IL1a) Biomarker Activity (AID 2283070); conditions: primary human keratinocytes with fibroblasts; actives raise or lower the signal
Method in brief: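 Chemicals were dosed onto co-cultured human keratinocytes and foreskin fibroblasts, IL-1a was quantified by ELISA at 24 h, and activity was fitted in both directions relative to DMSO controls.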

[19] = read-out: TIMP metallopeptidase inhibitor 2 (TIMP2), TIMP2 (gene 7077); assay: BSK_KF3CT_TIMP2: BioMAP Diversity Plus: KF3CT Assay for TIMP metallopeptidase inhibitor 2 (TIMP2) Biomarker Activity (AID 2283071); conditions: primary human keratinocytes with fibroblasts; actives raise or lower the signal
Method in brief: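 Keratinocyte–fibroblast co-culture, 24 h exposure; TIMP-2 ELISA, DMSO-normalised bidirectional fit. Parallel SRB (0.1%, TCA-fixed, 560 nm) total-protein staining gauges cytotoxicity.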

[20] = read-out: Transforming growth factor beta 1 (TGFb1), TGFB1 (gene 7040); assay: BSK_KF3CT_TGFb1: BioMAP Diversity Plus: KF3CT Assay for Transforming growth factor beta 1 (TGFb1) Biomarker Activity (AID 2283072); conditions: primary human keratinocytes with fibroblasts; actives raise or lower the signal
Method in brief: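 Signal changes in either direction, relative to DMSO, define activity here. TGF-b1 is read by ELISA from a human keratinocyte-fibroblast co-culture 24 h post-dose.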

Measured: AC50

C=CC(=C)CC/C=C(\C)CCC=C(C)C
active: [4] 3.62 µM | [7] 6.49 µM
inactive: all other assays above

Cc1[nH]nc2c1N=C(c1ccccc1Cl)c1cc([N+](=O)[O-])ccc1N2
active: [3] 9.37 µM | [5] 20 µM | [7] 0.187 µM | [11] 31.1 µM | [12] 2.47 µM | [14] 5.16 µM
not listed: [17]
inactive: all other assays above

O=C1c2ccc(O)c(O)c2C(=O)c2c(O)ccc(O)c21
active: [2] 0.0224 µM
not listed: [17]
inactive: all other assays above

CCCCCCCCCCCC
active: [1] 8.64 µM and 6.71 µM | [4] 9.2 µM and 5.67 µM | [6] 12.9 µM and 14.6 µM | [7] 11.6 µM and 11.5 µM | [8] 9.32 µM and 10.2 µM | [9] 8.02 µM and 11.1 µM | [10] 7.88 µM and 9.41 µM | [11] 11.6 µM and 10.2 µM | [12] 5.36 µM and 7.16 µM | [13] 8.36 µM and 7.77 µM | [14] 11.2 µM and 10.6 µM | [15] 15.2 µM and 15.8 µM | [16] 11.1 µM and 10.1 µM | [18] 11.4 µM and 12.2 µM | [19] 7.91 µM and 9.05 µM
inactive: [2] | [3] | [5]

O=C(O)C(F)(F)OC(F)(F)C(F)(F)OC(F)(F)C(F)(F)OC(F)(F)C(F)(F)C(F)(F)C(F)(F)F
active: [1] 10.1 µM and 9.36 µM | [3] 24.8 µM and 30 µM | [4] 10.9 µM and 9.27 µM | [6] 21.9 µM and 21.2 µM | [7] 7.93 µM and 8.07 µM | [8] 11.6 µM and 10.5 µM | [9] 8.7 µM and 8.8 µM | [10] 10.6 µM and 8.08 µM | [11] 12.1 µM and 10.3 µM | [12] 7.6 µM and 8.44 µM | [13] 7.84 µM and 6.66 µM | [14] 11.4 µM | [15] 20.7 µM and 21.8 µM | [16] 7.51 µM and 7.14 µM | [18] 14.2 µM and 11.1 µM | [19] 8.14 µM and 7.33 µM
inactive: [2] | [5]

CCCCc1oc2ccccc2c1C(=O)c1cc(I)c(OCCN(CC)CC)c(I)c1
active: [1] 8.78 µM | [2] 13.7 µM | [3] 25.3 µM | [4] 7.23 µM | [6] 10.3 µM | [7] 3.97 µM | [8] 6.99 µM | [9] 4.64 µM | [10] 9.35 µM | [11] 10.2 µM | [12] 9.45 µM | [13] 8.94 µM | [14] 4.81 µM | [15] 22.8 µM | [16] 8.36 µM | [17] 9.02 µM | [18] 9.69 µM | [19] 8.7 µM | [20] 5.6 µM
inactive: [5]

C=CC(=O)OCCC(F)(F)C(F)(F)C(F)(F)C(F)(F)C(F)(F)C(F)(F)C(F)(F)C(F)(F)F
inactive: [1] | [2] | [3] | [4] | [5] | [6] | [7] | [8] | [9] | [10] | [11] | [12] | [13] | [14] | [15] | [16] | [18] | [19]
active: [7] 30 µM

O=C(NO)c1ccccc1
active: [7] 3.81 µM
not listed: [16] | [17]
inactive: all other assays above

CC[N+](CC)(CC)Cc1ccccc1
not listed: [16]
inactive: all other assays above

CCCCCc1ccc(O)cc1
inactive: [6]
active: [1] 33.2 µM | [2] 14.4 µM | [3] 13.1 µM | [4] 12.5 µM | [5] 29.9 µM | [7] 8.97 µM | [8] 25.5 µM | [9] 28.9 µM | [10] 20 µM | [11] 31.3 µM | [12] 20 µM | [13] 15.2 µM | [14] 28.5 µM | [15] 27.6 µM | [18] 20 µM | [19] 10.4 µM | [20] 5.62 µM

CN(C)CCOC(c1ccccc1)c1ccccc1
active: [1] 33.6 µM
not listed: [8] | [16] | [17]
inactive: all other assays above
